Here are results for ten molecules from publication PMC5540273 (PLoS ONE, 2017).

Some test systems named below: KIT-autoinhibited; KIT; LATS1; LATS2; LCK; LIMK1; LIMK2; LRRK2; LTK; LYN; MAK; MAP3K15; MAP3K1; MAP3K2; MAP3K3; MAP3K4.
Details in all cases: concentration: 1 μM, replicates: in singlicate; n = 1
The subject of the next assay is T1, JNK3.
T1 construct: gene MAPK10

Another assay has as its system T2, LKB1.
T2 construct: gene STK11

The test system of another assay is T3, LOK.
T3 construct: gene STK10

Another assay has as its system T4, LZK.
T4 construct: gene MAP3K13

Structures are written as SMILES.
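Note: KINOMEscan kinase panel screen.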

As to `Fc1ccc(-c2nc3n(c2-c2ccncc2)CCS3)cc1` [GI98581], the “%Inh” value with JNK3 is reported as 98.7%; in the assay on KIT-autoinhibited, 0%; in the assay with KIT it was 15%; with LATS1, 2%; in the assay on LATS2 it was 0%; with LCK it was 26%. The “%Inh” value stood at 0% in the assay on LIMK1; 0% with LIMK2; 11% in the assay on LKB1; 0% with LOK; 14% with LRRK2; 22% in the assay on LTK. For the same molecule, the “%Inh” value with LYN came to 0%; with LZK, 3%; with MAK it was 63%; with MAP3K15 it was 0%; with MAP3K1 it was 13%; in the assay on MAP3K2, 6%. The results for the “%Inh” value in the assay on MAP3K3 and with MAP3K4 were 0% and 10%, respectively.

Take `c1ccc(-c2ccnc3[nH]ccc23)cc1` [SB-693578]: the “%Inh” value in the assay on JNK3 is given as 11%; with KIT-autoinhibited, 0%; with KIT, 1%; with LATS1 it was 0%; in the assay on LATS2, 53%; in the assay with LCK, 7%. Besides, the “%Inh” value came to 6% in the assay with LIMK1; 0% with LIMK2; 0% in the assay on LKB1; 0% in the assay on LOK; 44% in the assay with LRRK2; 0% with LTK. Besides, the “%Inh” value in the assay with LYN is on record as 0%; with LZK, 11%; in the assay with MAK, 0%; in the assay with MAP3K15, 26%; with MAP3K1, 19%; in the assay with MAP3K2 it was 50%. Besides, the “%Inh” value with MAP3K3 was determined as 5%; in the assay with MAP3K4, 12%.

In the case of `Cn1cnc2c(N)ncnc21` [SKF-97623], the “%Inh” value with JNK3 is 0%; in the assay on KIT-autoinhibited, 35%; in the assay with KIT it was 0%; in the assay with LATS1 it was 22%; in the assay with LATS2, 0%; with LCK, 0%. In addition, the “%Inh” value in the assay with LIMK1 is 0%; with LIMK2, 0%; in the assay with LKB1, 36%; with LOK, 4%; in the assay on LRRK2, 0%; in the assay with LTK it was 0%. Also, the “%Inh” value in the assay on LYN was 0%; with LZK it was 2%; in the assay on MAK, 0%; in the assay on MAP3K15, 0%; in the assay on MAP3K1, 0%; in the assay on MAP3K2 it was 0%. The “%Inh” value with MAP3K3 and in the assay with MAP3K4 was 0% each time.

Regarding `CCn1c(-c2ccccc2)nc2cnccc21` [SB-733416], the “%Inh” value in the assay on JNK3 turned out to be 7%; in the assay on KIT-autoinhibited, 0%; in the assay with KIT, 8%; in the assay on LATS1, 0%; in the assay with LATS2 it was 0%; with LCK it was 18%. Moreover, the “%Inh” value with LIMK1 is reported as 20%; in the assay with LIMK2 it was 0%; with LKB1 it was 0%; in the assay on LOK, 0%; with LRRK2, 51%; in the assay with LTK, 0%. Moreover, the “%Inh” value in the assay with LYN was found to be 0%; in the assay with LZK, 0%; with MAK it was 11%; in the assay with MAP3K15 it was 22%; in the assay with MAP3K1 it was 14%; with MAP3K2, 2%. The “%Inh” value with MAP3K3 and in the assay on MAP3K4 was 0% throughout.

`Cc1ccc(NC(=O)Nc2ccccc2)cc1-c1ccc(C(=O)Nc2ccncc2)cc1` [GSK1398471]: the “%Inh” value is reported as 8% with JNK3; 0% with KIT-autoinhibited; 99.7% with KIT; 0% in the assay on LATS1; 0% with LATS2; 35% in the assay with LCK. Moreover, the “%Inh” value turned out to be 18% with LIMK1; 0% in the assay on LIMK2; 0% in the assay on LKB1; 25% in the assay with LOK; 0% with LRRK2; 0% in the assay on LTK. Also, the “%Inh” value with LYN was found to be 66%; in the assay on LZK, 0%; in the assay with MAK, 17%; in the assay with MAP3K15, 0%; in the assay on MAP3K1 it was 8%; in the assay with MAP3K2 it was 0%. For the same molecule, the “%Inh” value in the assay on MAP3K3 and in the assay on MAP3K4 was 0% throughout.

As to `CC(=O)c1c(C)c2cnc(Nc3ccn(C)n3)nc2n(C2CCCC2)c1=O`, the “%Inh” value was found to be 0% in the assay with JNK3; 0% in the assay on KIT-autoinhibited; 0% in the assay on KIT; 0% in the assay with LATS1; 4% in the assay on LATS2; 8% in the assay with LCK. For the same molecule, the “%Inh” value was 23% in the assay on LIMK1; 0% in the assay on LIMK2; 0% with LKB1; 15% in the assay on LOK; 0% with LRRK2; 0% in the assay on LTK. The “%Inh” value is listed as 10% in the assay with LYN; 0% in the assay on LZK; 0% with MAK; 0% with MAP3K15; 0% with MAP3K1; 0% in the assay with MAP3K2. For the same molecule, the “%Inh” value in the assay on MAP3K3 and in the assay with MAP3K4 was 0% throughout.

For `COc1ccc(Nc2nccc(NCCNC(=O)Nc3cc(C)ccc3C)n2)cc1` [GSK1379899], the “%Inh” value in the assay with JNK3 is 0%; with KIT-autoinhibited it was 0%; with KIT, 0%; with LATS1, 0%; in the assay on LATS2, 0%; in the assay on LCK, 26%. Moreover, the “%Inh” value in the assay on LIMK1 was 0%; in the assay with LIMK2, 0%; with LKB1 it was 0%; in the assay on LOK it was 0%; in the assay on LRRK2, 23%; in the assay with LTK, 0%. In addition, the “%Inh” value is on record as 0% in the assay with LYN; 0% in the assay with LZK; 20% in the assay with MAK; 0% with MAP3K15; 1% in the assay on MAP3K1; 0% in the assay with MAP3K2. Besides, the “%Inh” value worked out at 0% in the assay on MAP3K3 and 3% in the assay on MAP3K4.

Regarding `O=c1cc(N2CCOCC2)nc2n(Cc3cccc(Cl)c3Cl)c3ccccc3n12` [GSK2299009], the “%Inh” value is reported as 3% in the assay with JNK3; 0% in the assay with KIT-autoinhibited; 36% in the assay on KIT; 0% with LATS1; 16% with LATS2; 43% in the assay with LCK. The “%Inh” value amounted to 4% in the assay on LIMK1; 24% in the assay with LIMK2; 8% in the assay on LKB1; 0% in the assay with LOK; 0% with LRRK2; 39% in the assay with LTK. Also, the “%Inh” value in the assay on LYN stood at 0%; with LZK it was 0%; in the assay on MAK, 15%; in the assay on MAP3K15, 3%; with MAP3K1, 7%; with MAP3K2 it was 21%. The “%Inh” value in the assay with MAP3K3 and with MAP3K4 was 0% in each case.

In the case of `Cl.Cl.Cl.N#Cc1ccc(CCNc2nccc(-c3cccc(CN4CCNCC4)c3)n2)cc1` [GSK2137462], the “%Inh” value with JNK3 was 22%; in the assay on KIT-autoinhibited, 0%; in the assay with KIT it was 29%; with LATS1, 15%; with LATS2 it was 36%; with LCK, 12%. The “%Inh” value with LIMK1 was found to be 18%; with LIMK2 it was 38%; in the assay on LKB1, 1%; with LOK it was 0%; in the assay on LRRK2, 0%; in the assay with LTK, 0%. Moreover, the “%Inh” value came to 1% with LYN; 0% in the assay with LZK; 8% in the assay with MAK; 0% with MAP3K15; 15% with MAP3K1; 5% in the assay with MAP3K2. For the same molecule, the “%Inh” value with MAP3K3 and with MAP3K4 was 0% each time.

Turning to `COC(=O)C(NC(=O)NC1CCN(c2ccnc(Nc3ccc(F)cc3)n2)C1)c1ccccc1` (centres unmarked) [GSK1379712], the “%Inh” value is 0% in the assay with JNK3; 5% in the assay on KIT-autoinhibited; 29% in the assay on KIT; 13% in the assay with LATS1; 5% in the assay with LATS2; 18% in the assay with LCK. Also, the “%Inh” value with LIMK1 was 17%; in the assay with LIMK2, 10%; in the assay with LKB1, 15%; in the assay with LOK, 0%; in the assay with LRRK2 it was 0%; in the assay with LTK, 30%. The “%Inh” value worked out at 7% in the assay on LYN; 18% in the assay with LZK; 0% with MAK; 0% in the assay on MAP3K15; 6% in the assay on MAP3K1; 0% with MAP3K2. Besides, the “%Inh” value in the assay with MAP3K3 is given as 0%; in the assay on MAP3K4, 6%.
